Structures can show the parent of a compound that is named as a salt.

In this assay the test system is Danio rerio larvae (5 dpf). In words: 1-h baseline activity (% time moving, periods 1-6) minus DMSO control (percentage points); higher = more locomotor activity than DMSO larvae. The conditions noted are these: 10 µM; exposure time: 3 h pre-incubation + 3 h imaging. How it is done:
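Wild-type 5 dpf zebrafish larvae (n=48 per drug, 96-well plates, 28.5 °C) were exposed to Tocris FDA-approved library compounds at 10 µM (0.1% DMSO) for 3 h before and 3 h during imaging. Images were taken every 6 s during visual (moving coloured lines) and acoustic stimuli, and larvae were tracked with the DeepLabCut-based Z-LaP Tracker. Each behavioural measure is the treated-group mean minus the DMSO vehicle control mean (n=844), in percentage points. This mapping covers compounds with 4-character plate codes.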
For the compound `CC(C)(C)NC(=O)[C@@H]1C[C@@H]2CCCC[C@@H]2CN1C[C@@H](O)[C@H](Cc1ccccc1)NC(=O)[C@H](CC(N)=O)NC(=O)c1ccc2ccccc2n1` [Saquinavir mesylate], the 1-h baseline activity is -10.4.

Consider `Nc1nc(Cl)nc2c1ncn2[C@@H]1O[C@H](CO)[C@@H](O)[C@@H]1F` [Clofarabine], for which the 1-h baseline activity is -5.31.

For `N[C@@H]1[C@H]2CN(c3nc4c(cc3F)c(=O)c(C(=O)O)cn4-c3ccc(F)cc3F)C[C@@H]12` [Trovafloxacin mesylate], the 1-h baseline activity amounted to 4.29.

As to `Nc1nc(F)nc2c1ncn2[C@@H]1O[C@H](CO)[C@@H](O)[C@@H]1O` [Fludarabine], the 1-h baseline activity was found to be 4.33.

In the case of `Cn1nnc2c(C(N)=O)ncn2c1=O` [Temozolomide], the 1-h baseline activity was 5.97.

For `CN1CC2c3ccccc3Oc3ccc(Cl)cc3C2C1` (stereo not given) [Asenapine maleate], the 1-h baseline activity turned out to be 30.8.

Regarding `COc1c(C)c2c(c(O)c1C/C=C(\C)CCC(=O)O)C(=O)OC2` [Mycophenolic acid], the 1-h baseline activity came to 1.89.

Turning to `Nc1ncn([C@@H]2O[C@H](CO)[C@@H](O)[C@H]2O)c(=O)n1` [5-Azacytidine], the 1-h baseline activity came out at 2.7.

Regarding `CCN(CC)CCNC(=O)c1c(C)[nH]c(/C=C2\C(=O)Nc3ccc(F)cc32)c1C` [Sunitinib malate], the 1-h baseline activity was -14.

Regarding `O=C1CCc2cc(OCCCCc3nnnn3C3CCCCC3)ccc2N1` [Cilostazol], the 1-h baseline activity was 10.

Take `Cn1cnc([N+](=O)[O-])c1Sc1ncnc2[nH]cnc12` [Azathioprine]: the 1-h baseline activity is 7.62.

As to `CCOC(=O)[C@H](CCc1ccccc1)N[C@H]1CCc2ccccc2N(CC(=O)O)C1=O` [Benazepril hydrochloride], the 1-h baseline activity was found to be 0.149.

As to `CC1=Nc2ccc(Cl)cc2S(=O)(=O)N1` [Diazoxide], the 1-h baseline activity was 7.2.

As for `Cc1cn([C@H]2C=C[C@@H](CO)O2)c(=O)[nH]c1=O` [Stavudine], the 1-h baseline activity is -7.04.

Turning to `CN1CCN(CCCN2c3ccccc3Sc3ccc(Cl)cc32)CC1` [Prochlorperazine dimaleate], the 1-h baseline activity amounted to 4.26.

As for `Cc1ccccc1C(=O)Nc1ccc(C(=O)N2CCCC(O)c3cc(Cl)ccc32)c(C)c1` (stereo not given) [Tolvaptan], the 1-h baseline activity came to 0.214.

As for `CC(C)c1nc(N(C)S(C)(=O)=O)nc(-c2ccc(F)cc2)c1/C=C/[C@@H](O)C[C@@H](O)CC(=O)O` [Rosuvastatin calcium], the 1-h baseline activity was found to be 2.58.

With `CN(CCOc1ccc(CC2SC(=O)NC2=O)cc1)c1ccccn1` (stereo not given) [Rosiglitazone], the 1-h baseline activity was -1.36.

Consider `CN1CC[C@@H](NC(=O)Nc2ccc(C#N)cc2)C[C@@H]1c1nc2ccccc2[nH]1`, for which the 1-h baseline activity was -10.

With `COc1cc2ncnc(Nc3ccc(F)c(Cl)c3)c2cc1OCCCN1CCOCC1` [Iressa], the 1-h baseline activity is -6.95.

Regarding `CC/C(=C(\c1ccccc1)c1ccc(OCCN(C)C)cc1)c1ccccc1` [Tamoxifen citrate], the 1-h baseline activity was 26.3.

As to `CCCN(CCc1cccs1)[C@H]1CCc2c(O)cccc2C1` [Rotigotine hydrochloride], the 1-h baseline activity was -27.

As for `CCCN(CCC)S(=O)(=O)c1ccc(C(=O)O)cc1` [Probenecid], the 1-h baseline activity is -2.34.

On to `C[C@H](Cc1cc2c(c(C(N)=O)c1)N(CCCO)CC2)NCCOc1ccccc1OCC(F)(F)F` [Silodosin], for which the 1-h baseline activity was -3.52.

In the case of `CC(C)[C@H]1CC[C@H](C(=O)N[C@H](Cc2ccccc2)C(=O)O)CC1` [Nateglinide], the 1-h baseline activity amounted to 3.52.

`Cc1nnc(C(C)C)n1C1C[C@H]2CC[C@@H](C1)N2CC[C@H](NC(=O)C1CCC(F)(F)CC1)c1ccccc1` (stereo in doubt) [Maraviroc]: the 1-h baseline activity was -3.33.

In the case of `NS(=O)(=O)Cc1noc2ccccc12` [Zonisamide], the 1-h baseline activity was determined as 2.49.

Take `Nc1nc(NC2CC2)c2ncn([C@H]3C=C[C@@H](CO)C3)c2n1` [Abacavir hemisulfate]: the 1-h baseline activity was determined as 6.96.

For the compound `NC(=O)c1ncn([C@@H]2O[C@H](CO)[C@@H](O)[C@H]2O)n1` [Ribavirin], the 1-h baseline activity was 1.15.

`OC(CNCC(O)C1CCc2cc(F)ccc2O1)C1CCc2cc(F)ccc2O1` (stereo not given) [Nebivolol hydrochloride]: the 1-h baseline activity was -2.33.

Regarding `CCCCCOC(=O)Nc1nc(=O)n([C@@H]2O[C@H](C)[C@@H](O)[C@H]2O)cc1F` [Capecitabine], the 1-h baseline activity turned out to be 6.82.

Turning to `CCOc1cc(CC(=O)N[C@@H](CC(C)C)c2ccccc2N2CCCCC2)ccc1C(=O)O` [Repaglinide], the 1-h baseline activity was found to be 4.99.

On to `CCc1ccc(CCOc2ccc(CC3SC(=O)NC3=O)cc2)nc1` (stereo not given) [Pioglitazone hydrochloride], for which the 1-h baseline activity was -7.48.

Take `CCN(Cc1ccncc1)C(=O)C(CO)c1ccccc1` (stereo not given) [Tropicamide]: the 1-h baseline activity was -5.81.

`Clc1ccc(COC(Cn2ccnc2)c2ccc(Cl)cc2Cl)c(Cl)c1` (stereo not given) [Miconazole nitrate]: the 1-h baseline activity is -19.7.

As for `OCCOCCN1CCN(C2=Nc3ccccc3Sc3ccccc32)CC1` [Quetiapine hemifumarate], the 1-h baseline activity was found to be 9.62.

As to `CS(=O)(=O)CCNCc1ccc(-c2ccc3ncnc(Nc4ccc(OCc5cccc(F)c5)c(Cl)c4)c3c2)o1` [Lapatinib], the 1-h baseline activity is -5.01.

With `Nc1ncn([C@H]2C[C@H](O)[C@@H](CO)O2)c(=O)n1` [Decitabine], the 1-h baseline activity stood at 1.07.

Take `CCOc1ccccc1OCCN[C@H](C)Cc1ccc(OC)c(S(N)(=O)=O)c1` [Tamsulosin hydrochloride]: the 1-h baseline activity turned out to be 3.66.

On to `Nc1nc2[nH]cc(CCc3ccc(C(=O)N[C@@H](CCC(=O)O)C(=O)O)cc3)c2c(=O)[nH]1` [Pemetrexed], for which the 1-h baseline activity was -1.52.

Source of the values: the supplement of paper PMC9950053.
